Results reported in PubChem BioAssay AID588352 (The Scripps Research Institute Molecular Screening Center, 2011).
The whole screen tested about 360,000 compounds, of which about 620 (0.17%) were called active. This excerpt belongs to a sample that is enriched for actives. A number with no mark means an inactive call.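 How the source made its calls: active means inhibition above a per-campaign cutoff, the mean of all compounds plus 3 SD (cut at about 60% in these data); inactive means the rest.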

Target: Nuclear receptor coactivator 3 (Homo sapiens) (UniProt Q9Y6Q9)
Sequence (Q9Y6Q9 whole entry, looked up, the tested form may be a part): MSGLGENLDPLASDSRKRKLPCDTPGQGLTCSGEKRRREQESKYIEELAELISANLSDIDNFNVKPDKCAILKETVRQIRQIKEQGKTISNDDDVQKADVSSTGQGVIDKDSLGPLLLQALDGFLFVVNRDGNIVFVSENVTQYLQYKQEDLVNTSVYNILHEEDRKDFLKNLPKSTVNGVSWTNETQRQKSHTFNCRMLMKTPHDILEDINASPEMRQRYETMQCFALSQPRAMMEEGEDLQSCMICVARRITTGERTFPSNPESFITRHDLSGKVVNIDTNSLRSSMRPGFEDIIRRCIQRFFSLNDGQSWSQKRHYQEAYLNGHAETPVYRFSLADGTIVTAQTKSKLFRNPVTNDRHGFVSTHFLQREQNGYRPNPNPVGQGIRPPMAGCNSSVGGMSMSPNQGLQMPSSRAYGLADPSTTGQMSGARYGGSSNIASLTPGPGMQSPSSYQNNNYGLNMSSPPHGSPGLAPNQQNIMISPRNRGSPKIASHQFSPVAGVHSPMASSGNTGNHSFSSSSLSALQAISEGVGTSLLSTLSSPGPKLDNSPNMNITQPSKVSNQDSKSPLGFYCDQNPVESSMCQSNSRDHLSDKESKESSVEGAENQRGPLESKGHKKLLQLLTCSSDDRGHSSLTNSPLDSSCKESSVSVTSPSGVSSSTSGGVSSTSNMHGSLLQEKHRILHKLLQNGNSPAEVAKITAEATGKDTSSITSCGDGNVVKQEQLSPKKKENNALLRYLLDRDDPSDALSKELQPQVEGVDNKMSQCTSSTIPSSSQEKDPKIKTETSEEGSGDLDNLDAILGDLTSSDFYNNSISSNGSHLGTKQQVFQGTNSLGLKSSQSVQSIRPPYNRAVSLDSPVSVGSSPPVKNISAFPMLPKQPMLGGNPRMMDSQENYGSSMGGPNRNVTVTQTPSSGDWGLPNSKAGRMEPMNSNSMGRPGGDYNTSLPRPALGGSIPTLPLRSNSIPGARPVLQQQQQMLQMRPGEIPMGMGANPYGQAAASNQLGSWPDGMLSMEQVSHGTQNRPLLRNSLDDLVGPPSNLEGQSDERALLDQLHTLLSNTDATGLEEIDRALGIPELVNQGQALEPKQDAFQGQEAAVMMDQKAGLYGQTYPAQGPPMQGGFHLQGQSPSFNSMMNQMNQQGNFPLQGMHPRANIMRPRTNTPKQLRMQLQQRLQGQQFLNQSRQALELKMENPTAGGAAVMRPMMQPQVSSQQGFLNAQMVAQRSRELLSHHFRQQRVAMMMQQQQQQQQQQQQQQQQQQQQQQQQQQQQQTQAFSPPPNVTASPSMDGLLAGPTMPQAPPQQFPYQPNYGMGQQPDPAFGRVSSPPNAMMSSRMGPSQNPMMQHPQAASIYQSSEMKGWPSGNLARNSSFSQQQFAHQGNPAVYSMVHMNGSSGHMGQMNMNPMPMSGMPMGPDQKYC
Assay: NCOA3 GAL4-fusion reporter inhibition – cell-based, luminescence, primary screen (AID 588352);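 further: 0% = DMSO-treated cells and 100% = gossypol-treated cells at 36 µM; higher means less SRC3-driven luciferase light from the GAL4 reporter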
Details: HEK293 GAL4-SRC3 luciferase reporter, at 3.6 µM, hits give high values

Structure (SMILES)	inhibition
CCOC(=O)C1CN(C)CCC1=O (stereo not given)	21.1%
C=CC12CN(C)[C@@H]3C4CO[C@H](C[C@H]41)[C@]1(C(=O)Nc4ccccc41)[C@@H]32 (stereo not given in full)	4.33%
CC(c1ccccc1)(c1ccccc1)c1ccncc1	16.2%
Cn1c(O)c(C=Nc2ccc3c(c2)CCC3)c(=O)n(C)c1=O	-9.05%
Cc1ccc(P(=S)(c2ccc(C)o2)N2CCOCC2)o1	6.64%
CN(C)P(=S)(Nc1ccccc1)C(Cl)(Cl)Cl (stereo not given)	6.36%
CN(C)CCN(CC1CCCN(Cc2ccccc2F)C1)C(=O)Cc1ccc(F)c(F)c1 (stereo not given)	3.08%
COc1cccc(OC)c1C(=O)NC(=S)N1C[C@H]2C[C@H](C1)c1cccc(=O)n1C2	19.2%
CCCCCCCCCCCCn1ccc(=N)cc1	76.9% (active)
COC(=O)[C@@H]1C(OC(=O)c2ccccc2)CC2CCC1N2C (stereo not given in full)	14.1%
COC(=O)C1=C(c2ccc(-c3ccccc3)c(F)c2)C[C@@H]2CC[C@H]1N2C(=O)NCc1ccc(F)cc1	9.01%
CNC(=S)N/N=C1\C2CN3CCN(C2)CC1(c1ccccc1)C3	8.65%
COc1ccc2[nH]c3c(c2c1)CCN[C@H]3C	7.99%
Cn1c(C(=O)N2CCC(C(=O)N3CCC4(CC3)OCCO4)CC2)cc2sccc21	6.98%
C[C@]12CC[C@H](O)C[C@H]1CC[C@@H]1C2CC[C@]2(C)[C@@H](C3=CC(=O)OC3)[C@@H](O)C[C@]12O (stereo not given in full)	63.5% (active)
CC12CCC(O)CC1CCC1C2CCC2(C)C(C(=O)CC(O)C(F)(F)F)CCC12 (stereo not given)	15.9%
COc1ccccc1CN1CCN(C(=O)Cc2ccccc2)CC1	2.02%
OC(Cn1c2ccccc2c2ccccc21)C[n+]1ccccc1 (stereo not given)	-8.77%
c1ccc2sc(N3CCNCC3)nc2c1	-3.09%
CCOc1ccc(-c2cc(C)[n+](CCN(CC)CC)c(-c3ccc(OCC)cc3)c2)cc1	78% (active)
COP(=O)(OC)C(NC(=O)c1ccc(C)cc1)C(Cl)(Cl)Cl (stereo not given)	-4%
CC1CCCN1CCC(C(N)=O)(c1ccccc1)c1ccccc1 (stereo not given)	-21.2%
Cc1cccc(OP(=O)(Oc2cccc(C)c2)OC(c2ccccc2)C(F)(F)F)c1 (stereo not given)	-1.86%
COC1C(O)C(C)OC(OC2CCC3(C=O)C(CCC4C3CCC3(C)C(C5=CC(=O)OC5)CCC43O)C2)C1O (stereo not given)	90.5% (active)
CC(=O)OC1C2(CC3N4C(=O)C5(CO)SSC4(CC31O)C(=O)N5C)OC(C)C(C)(C)C2=O (stereo not given)	67.7% (active)
O=C(Cn1c(=O)n(CC2CS2)c2ccccc21)N1CCCCC1 (stereo not given)	-25.5%
C[N+]1(C)CCOC(O)(c2ccc(-c3ccc(C4(O)C[N+](C)(C)CCO4)cc3)cc2)C1 (stereo not given)	20.3%
CCC(C)(O)C(=O)OC1C(=O)OC2CC3C(C)=CC(=O)C(O)C3(C)C3C4(O)OCC23C1C(C)C4O (stereo not given)	93.7% (active)
NC(=O)Cn1cc(C(=O)c2ccccc2F)c2ccccc21	10.3%
Fc1cccc(F)c1CN1CCN(Cc2c(F)cccc2F)CC1	28.2%
